Only some compounds are listed: those with a hit (about 9.3% of all), similar ones and a draw of the others.
HCV inhibitor = qHTS Assay for Inhibitors of Hepatitis C Virus (HCV) | Huh7.5.1 HCVcc-Cre infection, luciferase reporter, 44 h | Potency, µM (titrated, usually from 41.8 µM), actives largely listed as inhibitors | 340,000 compounds, 3.4% hits
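Whole-lifecycle infectious HCVcc-Cre system; cells 1,000/well, compound then virus (~0.5 moi) added 4 h after plating, 44 h culture. Luciferase read 15 sec following 15 min substrate incubation, room temp.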
HCMV antiviral = qHTS Assay for inhibitors of the human cytomegalovirus (HCMV). HFF cells, HCMV-luciferase reporter, 72 h; hits give low values. activity change, negative = inhibition, % at 57.5 µM. 410,000 compounds, 4.5% hits; in the data active means activity change below about -60%; inconclusive means no clear call, values can overlap the other calls; inactive means above about -39%
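HFF cells seeded 16 h at 37C, treated with compounds, infected with luciferase-reporter HCMV at MOI 1 PFU/cell; luciferase read at 72 h post infection, normalized to buffer-only and Salinomycin controls.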
Sm TGR block = qHTS Assay for the Inhibitors of Schistosoma Mansoni Peroxiredoxins | Schistosoma mansoni thioredoxin glutathione reductase (TGR), Q962Y6 | purified TGR, DTNB reduction, TNB absorbance 405 nm | Potency, µM (doses to about 114 µM), usual class: inhibitors | 360,000 compounds, 3% hits | AID 485364, 2010; further: nearly all actives have a fitted effect of over 60% in size
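Kinetic colorimetric format: TGR-catalysed, NADPH-driven DTNB reduction monitored via TNB absorbance. Enzyme dispensed at 20 nM; compound exposure 15 min at room temperature before reaction start.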
VACV Venus inh = qHTS for Stage-Specific Inhibitors of Vaccinia Orthopoxvirus: Venus Reporter Primary qHTS; Vaccinia virus Venus reporter expression, fluorescence; Potency, µM (top dose mostly 36.5 µM), hits mostly inhibitors; 330,000 compounds, 0.46% hits; calls by dose curve; tested in A549 cells; further: nearly all actives have a fitted effect of over 30% in size
FMDV inh = High Throughput Screening for Foot and Mouth Disease Virus Antivirals | Potency, µM (series often up to 57.9 µM), most hits filed as inhibitors | 410,000 compounds, 1.2% hits | AID 1159524, 2015 | FMDV antiviral cell-based qHTS; calls by dose curve; tested in HEK293T cells; further: read-out not given here; nearly all actives have a fitted effect of over 45% in size
VACV mCherry inh = qHTS for Stage-Specific Inhibitors of Vaccinia Orthopoxvirus: mCherry Reporter Primary qHTS | 310,000 compounds, 0.63% hits | Vaccinia virus mCherry reporter infection, fluorescence | Potency, µM (top dose mostly 36.5 µM), usual class: inhibitors | AID 720579, 2013; calls by dose curve; tested in A549 cells; further: nearly all actives have a fitted effect of over 35% in size
Of the large screens only hits and unclear results are named; the others gave an inactive call. Unless noted, the call rests on the fitted dose curve; in most records, active means well fitted curve in the direction sought with a large enough effect; inconclusive means small, poorly fitted or top-dose-only effect, or another doubt; inactive means no such curve, though single readings can be large; an effect the other way counts as inactive or inconclusive.

CCOc1ccc(N2C(=O)/C(=C/c3ccc(C)o3)C(=O)NC2=S)cc1	Sm TGR block 1.41µM, FMDV inh 39.8µM (no result: VACV Venus inh, VACV mCherry inh)
O=C(NOCc1ccccc1)c1ccc(Cl)cc1Cl	none (no result: VACV Venus inh, VACV mCherry inh)
CC(C)(CO)NC(=S)NCc1ccco1	Sm TGR block 25µM
COc1ccccc1NC(=O)CSc1sc2c(O)cc(=O)[nH]c2c1C#N	Sm TGR block 14µM
COc1ccc(OCC(=O)N2CCc3c([nH]c4ccccc34)C2c2ccccn2)cc1 (configuration not stated)	HCMV antiviral -70
O=c1oc2ccccc2n1CSc1nc2ccccc2s1	none
O=C(O)c1ccc(-n2cc(-c3cc4ccccc4oc3=O)[nH]c2=S)cc1	HCMV antiviral -64, Sm TGR block inconclusive
CCn1c(COc2ccccc2C)nnc1SCC(=O)N1CCN(c2ccccc2)CC1	HCV inhibitor inconclusive, VACV Venus inh inconclusive (no result: FMDV inh)
CCOC(=O)C1=C(C)N=c2s/c(=C/c3cccc([N+](=O)[O-])c3O)c(=O)n2C1c1ccc(OC)cc1OC (configuration not stated)	Sm TGR block 56µM, FMDV inh inconclusive
OCCCc1n[nH]c(=S)n1-c1ccccc1	Sm TGR block 45µM
O=C1O/C(=C/c2ccccc2)c2ccccc21	none
CCc1ccc(CN(C)C(=O)c2cc(COc3c(F)cccc3F)on2)cc1	none (no result: Sm TGR block)
CC1CC(C)CN(C(=O)C2CCN(S(=O)(=O)c3cccs3)CC2)C1 (configuration not stated)	HCV inhibitor inconclusive
Cc1cnc(C(=O)OCC(=O)C23CC4CC(CC(C4)C2)C3)cn1	none (no result: VACV Venus inh, VACV mCherry inh)
O=c1c(Cl)cc(Cl)nn1-c1ccccc1	HCV inhibitor inconclusive, HCMV antiviral -66, Sm TGR block inconclusive, FMDV inh 35µM
CCSC1=N/C(=C\c2cccnc2)C(=O)N1c1ccccc1	HCV inhibitor inconclusive
CCCC1CC(C)(c2csc(Nc3ccc(OCC)cc3)n2)OC1=O (configuration not stated)	HCV inhibitor inconclusive, HCMV antiviral -89 (no result: VACV Venus inh, VACV mCherry inh)
CCC(=O)OC1(C)C(=O)C=C2C=C(c3ccsc3)OC=C2C1=O (configuration not stated)	Sm TGR block 31.6µM (no result: HCMV antiviral)
Cc1ccc(S(=O)(=O)NC(=S)NC2CCCCC2)cc1	Sm TGR block 32µM
CCOC(=O)c1c(C)[nH]c(C(=O)N/N=C\c2ccccc2O)c1C	HCV inhibitor inconclusive, HCMV antiviral -100.3, VACV Venus inh inconclusive, VACV mCherry inh inconclusive
Oc1c(C(Nc2nccs2)c2ccc(C(F)(F)F)cc2)ccc2cccnc12 (configuration not stated)	HCV inhibitor inconclusive, VACV Venus inh inconclusive, FMDV inh inconclusive, VACV mCherry inh 7.1µM
COc1cc(C(=O)O/N=C2\C=CC(=O)C=C2C)cc(OC)c1OC	HCMV antiviral inconclusive, Sm TGR block 3.16µM, FMDV inh inconclusive (no result: VACV Venus inh, VACV mCherry inh)
CN(C)CC1CC/C(=C\c2ccc(O)cc2)C1=O (configuration not stated)	HCV inhibitor inconclusive, HCMV antiviral -76, FMDV inh inconclusive, VACV mCherry inh inconclusive (no result: Sm TGR block)
CCOc1ccc(N2C(=O)NC(=O)/C(=C\c3ccc(N4CCCCC4)o3)C2=O)cc1	none
O=C1c2ccccc2C(=O)N1CC1c2ccccc2CCN1C(=O)N1CCOCC1 (configuration not stated)	none (no result: HCMV antiviral, VACV mCherry inh)
O=[N+]([O-])/C(=C\Nc1ccccc1)S(=O)(=O)c1ccccc1	Sm TGR block 40µM (no result: VACV mCherry inh)
COc1ccc2c(C)c(CCC(=O)NCc3cccc(Cl)c3)c(=O)oc2c1	none (no result: HCV inhibitor)
N#Cc1cc(C(=O)c2cc(Br)ccc2O)cn(C2CCCCC2)c1=O	HCV inhibitor 11µM, FMDV inh inconclusive (no result: VACV Venus inh, VACV mCherry inh)
CSCCC(Nc1ccc(S(=O)(=O)N2CCOCC2)cc1[N+](=O)[O-])C(=O)OCC(=O)NCC(C)C (configuration not stated)	none
COc1ccc(-c2csc(NC(=O)c3ccc(N4C(=O)CCC4=O)cc3)n2)cc1	HCMV antiviral -67, FMDV inh inconclusive (no result: VACV Venus inh, VACV mCherry inh)
COc1ccc(S(=O)(=O)N2CCOCC2)cc1NC(=O)CN(C)CC(=O)Nc1cccc(F)c1	none (no result: Sm TGR block, VACV Venus inh, VACV mCherry inh)
CC12CCC(C(=O)N(CCCN3CCN(Cc4ccccc4)CC3)C1=O)C2(C)C (configuration not stated)	HCMV antiviral -90
CN(C)S(=O)(=O)n1cc(/C=C(\NC(=O)c2ccccc2F)C(=O)N2CCCCC2)c2ccccc21	HCMV antiviral -97, VACV mCherry inh inconclusive (no result: HCV inhibitor, Sm TGR block)
CCOC(=O)CSc1nc2c(sc3ccccc32)c(=O)n1Cc1ccc(C)cc1	none (no result: HCV inhibitor)
CCCCNc1c(-c2ccc(-c3ccc(C(C)=O)cc3)c(OC)c2)nc2cc(C)ccn12	HCV inhibitor inconclusive, HCMV antiviral -93, VACV Venus inh inconclusive, FMDV inh inconclusive, VACV mCherry inh inconclusive (no result: Sm TGR block)
O=C(CN1C(=O)C2C3C=CC(C4CC34)C2C1=O)Nc1cccc2ncccc12 (configuration not stated)	none (no result: Sm TGR block, VACV Venus inh, VACV mCherry inh)
Cc1cccc(N2CC(O)(c3cccs3)[N+]3=C2CCCC3)c1C (configuration not stated)	HCMV antiviral inconclusive
CCOc1ccc(NC(=O)CN(C)C(=O)c2cc(C)on2)cc1OCC	none
COc1ccc(C(=O)/C=C/c2ccc(OC)c(CN3CCOCC3)c2)cc1	HCMV antiviral -77, VACV Venus inh inconclusive, FMDV inh 14µM, VACV mCherry inh 10µM
O=C1C2C(C(=O)N1CCN1CCN(Cc3ccc([N+](=O)[O-])cc3)CC1)[C@H]1C=C[C@@H]2C1 (some centres not stated)	HCV inhibitor inconclusive
Cc1ccc(/C=C2\C(=O)NC(=S)N(c3cccc(F)c3)C2=O)o1	Sm TGR block 0.708µM, FMDV inh inconclusive (no result: VACV Venus inh, VACV mCherry inh)
Cc1cccc(NCC(=O)N/N=C\c2ccc[nH]2)c1	HCV inhibitor 8.9µM, VACV mCherry inh inconclusive
CCc1ccc(C(=O)NNc2cc(Cl)ccc2Cl)cc1	HCV inhibitor inconclusive, HCMV antiviral -68 (no result: VACV Venus inh, VACV mCherry inh)
C(=C\c1ccccc1)/CN1CCN(C(c2cccc3ccccc23)c2nnnn2-c2ccc3c(c2)OCCO3)CC1 (configuration not stated)	none (no result: HCV inhibitor, Sm TGR block)
COc1ccc2cc1Oc1ccc(cc1)C[C@H]1c3cc(c(OC)cc3CCN1C)Oc1c(OC)c(OC)cc3c1[C@@H](C2)N(C)CC3	HCV inhibitor inconclusive, HCMV antiviral -66.5, Sm TGR block 35.5µM
COc1ccc(N2CCN(C(=O)c3cc4c(s3)-c3ccccc3S(=O)(=O)C4)CC2)cc1	HCV inhibitor 10µM, VACV mCherry inh inconclusive
COc1ccc(S(=O)(=O)N2CCCCC2)cc1N(C)S(=O)(=O)c1ccccc1	none (no result: HCV inhibitor)
O=C(NCC(c1cccs1)N1CCOCC1)c1cn(-c2ccccc2)nc1-c1ccc(F)cc1 (configuration not stated)	HCV inhibitor inconclusive, HCMV antiviral inconclusive
CCOC(=O)c1cnc(-n2nc(C)cc2C)nc1Nc1ccc(OC)cc1	HCV inhibitor 11.2µM (no result: VACV Venus inh, VACV mCherry inh)
CCOC(=O)c1c(C)oc(=O)c(CC)c1O	none (no result: HCV inhibitor, Sm TGR block)

Screening data (PubChem BioAssay)
